Pf gametocyte: late stage P. falciparum gametocyte viability inhibitors, primary screen, ATP luminescence, HTS; P. falciparum stage V gametocytes, 24 h; inhibition, % at 10.9 µM; 150,000 tested, 0.065% active;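 active = inhibition above the mean plus 3 SD of compounds within the control limits, set per campaign, cut at about 38% in these data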
Bcl-2 Bim block: inhibitors of Bim-Bcl-2 binding, primary screen, biochemical, multiplexed, human Bcl-2 family; Bead-based flow cytometry, Bim peptide-Bcl-2 binding; inhibition, % at 10 µM; 190,000 tested, 0.06% active; AID 950, 2007; in the data active = inhibition above about 40%
Target sequence (P10415 whole entry, looked up): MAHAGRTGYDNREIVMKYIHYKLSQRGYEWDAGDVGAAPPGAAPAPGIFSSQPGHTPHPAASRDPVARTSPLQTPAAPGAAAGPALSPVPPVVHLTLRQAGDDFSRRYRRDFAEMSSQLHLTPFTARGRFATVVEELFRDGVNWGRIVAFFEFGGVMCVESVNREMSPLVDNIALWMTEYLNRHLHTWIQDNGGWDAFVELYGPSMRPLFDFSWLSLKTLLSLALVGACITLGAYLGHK
Bcl-W Bim block: inhibitors of Bim binding to Bcl-W, primary screen, biochemical, multiplexed, bead-based flow cytometry | 190,000 tested, 0.02% active | AID 952, 2007 | inhibition, % at 10 µM | Bim peptide-Bcl-W binding | Bcl-2-like protein 2 (Homo sapiens), Q92843;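 also: higher means less fluorescent Bim peptide bound to Bcl-W beads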
Target sequence (Q92843 whole entry, looked up): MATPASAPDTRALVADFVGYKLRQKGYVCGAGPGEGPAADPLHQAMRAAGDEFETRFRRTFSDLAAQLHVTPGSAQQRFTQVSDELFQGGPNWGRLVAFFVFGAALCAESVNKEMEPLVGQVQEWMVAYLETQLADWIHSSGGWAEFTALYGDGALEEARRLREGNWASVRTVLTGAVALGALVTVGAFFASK
Bcl-XL Bim block: inhibitors of Bim-Bcl-XL binding, primary screen, biochemical, multiplexed, bead flow cytometry, human Bcl-XL. Bcl-2-like protein 1 (Homo sapiens), Q07817. inhibition, % at 10 µM. 190,000 tested, 0.04% active. Bim peptide-Bcl-XL binding, fluorescence. AID 1007, 2008
Bim-Bcl-B: inhibitors of Bim-Bcl-B binding, primary screen, biochemical, multiplexed, human Bcl-2 family; Bcl-2-like protein 10 (Homo sapiens), Q9HD36; bead-based flow cytometry, Bim peptide-Bcl-B binding; inhibition, % at 10 µM; 190,000 tested, 0.073% active; AID 951, 2007
Bfl-1 Bim block: inhibitors of Bim binding to Bfl-1, primary screen, biochemical, multiplexed, bead-based flow cytometry; AID 1008, 2008; Bim-Bfl-1 binding inhibition; Bcl-2-related protein A1 (Homo sapiens), Q16548; inhibition, % at 10 µM; 190,000 tested, 0.12% active
Target sequence (Q16548 whole entry, looked up): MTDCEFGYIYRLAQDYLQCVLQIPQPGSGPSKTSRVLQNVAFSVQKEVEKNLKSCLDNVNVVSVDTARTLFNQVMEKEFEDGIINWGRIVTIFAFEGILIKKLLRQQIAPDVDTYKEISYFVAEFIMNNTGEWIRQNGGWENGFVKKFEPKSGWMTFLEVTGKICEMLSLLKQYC
Hits are given with their value; n = inactive; x = no result shown. Shown are actives, neighbours in structure and some others; about 0.2% of the full set was active somewhere. Rule as the data show it, unless noted: active = inhibition above about 40%.

SMILES | Pf gametocyte | Bcl-2 Bim block | Bcl-W Bim block | Bcl-XL Bim block | Bim-Bcl-B | Bfl-1 Bim block
Cc1ccc2c(SCC(=O)NCc3ccco3)nc(-c3ccc(F)cc3)nc2c1 | x | n | n | n | n | n
COCCn1c(N)c(C(=O)NCC2CCCO2)c2nc3ccccc3nc21 (configuration not stated) | x | n | n | n | n | n
O=C(O)CC1S/C(=N/N=C/C=C/c2ccccc2)NC1=O (configuration not stated) | x | n | n | n | n | n
COc1cc(OC)c([N+](=O)[O-])cc1/C=N/NC(=O)c1ccncc1 | n | n | 40.0 | n | n | n
Cc1cc2nc(/C(C#N)=C/c3ccncc3)[nH]c2cc1C | n | 44.0 | 47.0 | n | n | n
CCCCCCc1cc2cc(C(=O)Nc3ccccc3)c(=O)oc2cc1O | x | 45.0 | n | n | 50.0 | n
NS(=O)(=O)c1ccc(N2CCCC2=O)c([N+](=O)[O-])c1 | 38.2 | n | n | n | n | n
Cc1nc2ccc(NC(=O)c3ccc(Cl)c([N+](=O)[O-])c3)cc2s1 | n | n | n | n | n | n
COc1cc(/C=N/NC(=O)c2ccncc2)cc(OC)c1OC | n | x | x | x | x | x
COc1ccccc1NC(=O)c1ccc(COc2ccccc2OC)cc1 | n | x | x | x | x | x
CCCCC(C(=O)OCC)C(N)Cc1ccc(F)cc1 (configuration not stated) | n | 58.0 | n | 83.0 | 76.0 | n
COc1ccc(OC)c(S(=O)(=O)Nc2cccc3ccc(O)cc23)c1 | n | x | x | x | x | x
COc1ccc(NC(=O)/C(C#N)=C/c2c(C)nn(-c3ccc(F)cc3)c2Cl)cc1Cl | n | n | n | n | n | 42.0
COc1ccccc1NC(=O)c1ccccc1NC(=O)c1cc(Cl)ccc1NC(=O)c1ccco1 | 39.4 | n | n | n | n | n
CCOc1ccccc1NC(=O)NC1CC2CCCC(C1)N2Cc1nnnn1CCc1ccccc1 (configuration not stated) | x | n | n | n | n | n
COC(=O)c1c(C(=O)OC)c2cccc3cc(-c4ccccc4)c4ccc1c4n32 | x | n | n | n | n | 44.0
NNS(=O)(=O)c1ccc(N2CCCC2=O)c([N+](=O)[O-])c1 | n | n | n | n | n | n
COC(=O)c1cc(NC(=O)c2ccc(-c3ccccc3)cc2)ccc1Cl | 41.4 | n | n | n | n | n
COc1ccc(-c2n(Cc3ccccc3)c3ccccc3[n+]2Cc2ccccc2)cc1 | n | n | n | n | n | n
CSc1nsc(SCC(=O)NCc2ccc(C)cc2)n1 | n | x | x | x | x | x
COC(=O)c1cc(NC(=O)Nc2cccc(Cl)c2)ccc1Cl | x | n | n | n | n | n
CN1C(=O)/C(=C/c2ccc(-c3ccccc3[N+](=O)[O-])o2)SC1=Nc1ccc(Cl)c(C(=O)O)c1 | x | n | 44.0 | 64.0 | 44.0 | n
COc1ccc(CNC(=S)Nc2ccc(OC)cc2)cc1 | n | n | n | n | n | n
CNc1nc2ccccc2n1/N=C/c1cccc(OC)c1OC | x | 92.0 | n | n | x | x
O=C(O)CC1S/C(=N/N=C/C=C/c2ccccc2[N+](=O)[O-])NC1=O (configuration not stated) | n | n | n | 50.0 | n | 46.0
SMILES | Pf gametocyte | Bcl-2 Bim block | Bcl-W Bim block | Bcl-XL Bim block | Bim-Bcl-B | Bfl-1 Bim block
COc1cccc(/C=N/n2c(CO)nc3ccccc32)c1OC | n | n | n | n | n | n
CN(C)/C=C/C(=O)c1ccc(C(F)(F)F)cc1F | n | 74.0 | n | 94.0 | 89.0 | n
COc1cccc(OC)c1OCCCN1CCC(Cc2ccccc2)CC1 | n | x | x | x | x | x
CN(Cc1ccccc1)C(=O)c1[nH]cnc1C(=O)N[C@@H](CCCCNC(=O)OC(C)(C)C)C(=O)OC(C)(C)C | x | 83.0 | n | n | 73.0 | 45.0
Cc1cccc(N2C(=S)N=C(Nc3c(C)cccc3C)C23CCOC(C)(C)C3)c1 (configuration not stated) | x | n | n | n | n | n
COCCn1c(N)c(C(=O)Nc2sc3c(c2C(=O)OC)CCCC3)c2nc3ccccc3nc21 | x | n | n | 41.0 | n | n
COc1ccc2nc(NC(=O)c3cccc(-c4cc5ccccc5oc4=O)c3)sc2c1 | 49.0 | n | n | n | n | n
NNC(=O)c1ccc(CSc2n[nH]c(=O)[nH]c2=O)cc1 | n | x | x | x | x | x
CCCCNC(=O)c1ccc(NS(=O)(=O)c2ccccc2)cc1 | n | n | n | n | n | n
Cc1ccc(NC2=C(NC(=O)c3ccccc3)C(=O)c3ccccc3C2=O)cc1Cl | n | n | n | n | n | 50.0
Cc1nc2ccc(NC(=O)c3cc([N+](=O)[O-])cc([N+](=O)[O-])c3Cl)cc2s1 | x | n | n | n | n | 52.0
COC(=O)c1cc2c(-c3ccccc3)cc3ccccn3c-2c1C(=O)OC | x | n | n | n | n | n
COc1ccccc1OCc1ccc(C(=O)Nc2ccccc2F)cc1 | x | 47.0 | n | n | 63.0 | n
CCC(=O)OCCNc1cc(Sc2nc3ccccc3[nH]2)c2nonc2c1[N+](=O)[O-] | x | n | n | n | n | n
CCCCCCc1cc2cc(C(=O)NCc3ccccc3)c(=N)oc2cc1O | n | n | n | n | n | n
Cc1ccc(NCC(=O)c2ccccc2)cc1Cl | x | n | n | n | n | n
CC(C)=CCN1CCN(Cc2cc(CC(C)C)n[nH]2)CC1CCO (configuration not stated) | n | x | x | x | x | x
O=C(O)c1cccc(NC2=C(Cl)C(=O)c3ccccc3C2=O)c1 | n | n | n | n | n | 60.0
O=C(O)c1ccc(NC2=C(Cl)C(=O)c3ccccc3C2=O)cc1 | n | x | x | x | x | x
N#Cc1cc(-c2ccccc2)nn1-c1ccccc1 | x | n | n | n | n | 57.0
Cc1nnc(NCc2n[nH]c(=O)c3ccccc23)c2ccccc12 | x | n | n | n | 57.0 | n
CCC(=O)OCCNc1cc(Sc2nc3ccccc3s2)c2nonc2c1[N+](=O)[O-] | x | n | n | n | n | 54.0
O=S(=O)(c1cccc(C(F)(F)F)c1)c1ccc(O)cn1 | n | x | x | x | x | x
COc1ccccc1NC(=O)CN1CCN(c2ccccc2)CC1 | n | n | n | n | n | n
COc1ccccc1N=c1oc2cc(O)ccc2cc1C(N)=O | 55.6 | n | n | n | n | n
COc1ccc(CC(=O)Nc2ccc(N(C)C)c3ccccc23)cc1 | n | x | x | x | x | x
CC1(C)SC(=S)N(NC(=O)Nc2ccccc2)C1N(O)C(=O)Nc1cccc2ccccc12 (configuration not stated) | n | n | n | 45.0 | n | 48.0
Cc1ccc(C)c(Oc2ncnc(N)c2[N+](=O)[O-])c1 | x | n | n | 46.0 | n | 43.0
CCCCc1ccc(NC(=S)NCc2ccc(OC)cc2)cc1 | n | 44.0 | n | n | 51.0 | n
CCCn1c(C)cc(-c2csc(N)n2)c1C | x | n | n | n | 46.0 | n
